“And” between values parts separate entries of the source, which are not always exact repeats. Equal entries are not always repeated. Records with an inconclusive call do not appear. A number with no mark means an inactive call. Calls come from the whole dose curve; as a rule, active = well fitted activation curve with a large enough effect; inconclusive = small, poorly fitted or top-dose-only effect; inactive = no such curve, though single readings can be large or run the other way. Square brackets hold non-standard residues; d marks the D form. Peptide text beside a SMILES is read from it. pGlu = O=C1CC[C@@H](C(=O)O)N1; Thz = O=C(O)[C@@H]1CSCN1

Chain of Cellular tumor antigen p53 (Homo sapiens) (P04637 whole entry, looked up): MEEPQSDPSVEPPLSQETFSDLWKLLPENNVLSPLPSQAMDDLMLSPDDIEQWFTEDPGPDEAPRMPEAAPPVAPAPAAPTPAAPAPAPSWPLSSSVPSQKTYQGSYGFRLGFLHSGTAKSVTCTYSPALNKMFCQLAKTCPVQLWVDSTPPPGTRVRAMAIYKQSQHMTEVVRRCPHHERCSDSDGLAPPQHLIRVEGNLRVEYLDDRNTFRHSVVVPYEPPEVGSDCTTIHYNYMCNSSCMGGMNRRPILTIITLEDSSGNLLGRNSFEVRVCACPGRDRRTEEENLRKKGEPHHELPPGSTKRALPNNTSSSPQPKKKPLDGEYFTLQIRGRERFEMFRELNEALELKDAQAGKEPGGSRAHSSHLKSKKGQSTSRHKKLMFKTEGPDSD

This assay concerns the target Cellular tumor antigen p53 (Homo sapiens) (UniProt P04637). The experiment in a line: Primary qHTS for small molecule compounds that upregulate eGFP-tagged delta133p53alpha (in N-terminal) cells. (AID 2060322).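 Note: cells pre-induced with doxycycline then dosed without doxycycline; series mostly up to about 56 µM; 0% = DMSO vehicle and 100% = reference activator; nearly all actives have a fitted effect of over 75% in size.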 The note with it: NCI-H358 eGFP-delta133p53alpha fluorescence, 24 h; activation: stronger effect = higher value. In outline:
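NCI-H358 cells pre-induced 24 h with 10 ng/ml doxycycline for eGFP-delta133p53alpha, plated dox-free and exposed 24 h at 37C to titrated compounds. Fixed, Hoechst-stained; gated GFP peak intensity by laser scanning cytometry, normalized to DMSO (0%) and 57.5 uM 5-azacytidine (100%).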
(In general: qHTS replaces the single test concentration by a dilution series.)
Turning to `CN(C)C(=O)NC1(c2ccccc2)CCN(CCC[C@]2(c3ccc(Cl)c(Cl)c3)CCCN(C(=O)c3ccccc3)C2)CC1`, the activation was 13.4%.

Regarding `Cc1nnc(-c2ccc(-c3ccc(C(=O)Nc4ccc(O)c(N5CCN(C)CC5)c4)cc3)c(C)c2)o1`, the activation was -0.477%.

For the compound `CCCCNc1nc(N)c2[nH]c(=O)n(Cc3ccc(OCCN(C)C)nc3)c2n1`, the activation is -9.55%.

On to `COC(=O)[C@H](CC1C=NC=N1)NCC12CC3CC(CC(C3)C1)C2` (stereo not given in full), for which the activation was -8.11%.

For `O=C(N[C@@H]1CC[C@@H](c2cccc(F)c2F)CN(CC(F)(F)F)C1=O)N1CCC(n2c(=O)[nH]c3ncccc32)CC1`, the activation is -0.477%.

`CC(C)[C@@H]1C(=O)N(S(C)(=O)=O)[C@@H]2CCN(C(=O)/C=C/CN3CCCCC3)[C@H]21`: the activation is 8.11%.

Consider `Clc1cccc(-c2nnnn2Cc2cccnc2)c1Cl`, for which the activation is 12.9% and -2.86%.

For the compound `COc1cncc(C#Cc2ccccn2)c1`, the activation is 1.43%.

Regarding `CC(C)(C)c1cc(Br)cc([C@H](CC(=O)O)NC(=O)CNC(=O)c2cc(O)cc(NC3=NCC(O)CN3)c2)c1` (stereo not given in full), the activation is -5.25%.

As to `O=C(NCc1ccccn1)Nc1nnc(-c2ccco2)o1`, the activation was 11.9%.

`CNc1cc2[nH]c(=O)n(-c3ccc(NC(=O)NS(=O)(=O)c4ccc(Cl)s4)cc3)c(=O)c2cc1F`: the activation is 8.11%.

For `C=C1CC[C@H](O)CC1=C/C=C1\CCC[C@]2(C)[C@@H]([C@H](C)/C=C/[C@H](C)C(C)C)CC[C@@H]12`, the activation is 5.73%.

As to `CN1CC2CN(c3ccc4oc5ccccc5c(=O)c4c3)CC2C1` (stereo not given), the activation is 0.955%.

As to `CCCCOC(=O)NC(=O)C1c2ccccc2Oc2ccccc21`, the activation is -11.5%.

In the case of `O=C1CC[C@@H](C(=O)N2CSC[C@H]2C(=O)O)N1` ([pGlu]-[Thz]-OH), the activation is 1.43%.

Turning to `O=C(O)C1CN(Cc2ccc(-c3nc4cc(Cc5ccccc5F)ccc4s3)c(F)c2)C1`, the activation is -12.4%.

For `Cc1cc(C)nc(SCC(=O)Nc2ncc(Cc3cccc4ccccc34)s2)n1`, the activation was -8.11%.

As for `Cc1cc(C)nc(NS(=O)(=O)c2ccc(NC(=S)NC(=O)COc3ccc(Br)cc3Cl)cc2)n1`, the activation is -6.21%.

Turning to `CC[C@H]1OC(=O)[C@H](C)[C@@H](O[C@H]2C[C@@](C)(OC)[C@@H](O)[C@H](C)O2)[C@H](C)[C@@H](O[C@@H]2O[C@H](C)C[C@H](N(C)C)[C@H]2O)[C@@](C)(O)C[C@@H](C)[C@@H]2N[C@@H](COCCOC)OC([C@H]2C)[C@]1(C)O`, the activation is 7.16%.

As to `Cc1cc(NC(=O)NCCN2CCC(O)(Cc3ccccc3)CC2)c2ccccc2n1`, the activation is 3.34%.

For the compound `Cc1nnc(-c2ccc3occ(-c4ccc(S(C)=O)cc4)c3c2)o1` (stereo not given), the activation was -20.5%.

In the case of `CCCC(C(=O)O)c1c(C)nc2ccc(Cl)cc2c1-c1ccccc1` (stereo not given), the activation was -1.91%.

With `CCc1c(CC(N)=O)c2cc(OCCCP(=O)(O)O)ccc2n1Cc1ccccc1`, the activation was 2.86%.

In the case of `CC(=O)NCC1CN(c2ccc(-c3ccc(CNCc4cn[nH]n4)cc3)c(F)c2)C(=O)O1` (stereo not given), the activation is -4.77%.

`Cc1ccc(-c2cn3c4c(sc3n2)CCCC4)cc1`: the activation was 11%.

`COC(=O)C(Cc1ccc(OCCn2c(=O)sc3cc(C(=O)c4ccccc4)ccc32)cc1)C(=O)OC`: the activation was -10.5%.

Regarding `CC(C)c1nnc(-c2ccc(-c3ccccc3)nc2)n1-c1cccc2nonc12`, the activation is -5.73%.

Turning to `COc1cc(O)c(C(=O)O)c(CCc2ccccc2)c1`, the activation is -15.3%.

As for `O=C(O)[C@@H]1C[C@H]2C[C@@H](CCc3nn[nH]n3)CC[C@H]2CN1`, the activation was 4.77%.

Take `O=C(Nc1cc2cc[nH]c2cn1)c1ccccc1`: the activation was -10%.

Regarding `COc1ccc(CCN(C)CCCOc2nsc(-c3ccccc3)n2)cc1OC`, the activation was 13.4%.

Consider `CNC(=O)O[C@H]1COc2ccc(N3CCN(C4COC4)CC3)cc2[C@@H]1NC(=O)c1ccc(F)cc1`, for which the activation is -1.43%.

For `O=C(Nc1ccccc1)N1CCN(c2nc(-c3ccccc3)ns2)CC1`, the activation was -13.8%.

On to `O=C1CC2(CCCC2)[C@H](O)C(=O)N1CCCCN1CCN(c2ncccn2)CC1`, for which the activation was 4.77%.

For the compound `O=C(Nc1ccccc1)N1CCC(Cc2cnc3ccccc3c2)CC1`, the activation is 3.34%.

As for `O=C(Nc1nc2ccc([N+](=O)[O-])cc2s1)C1CCCCC1`, the activation is 17.2%.

In the case of `CCC(=O)N1CCc2cc(OC)c(O)cc2C1`, the activation was -7.64%.

Consider `CN(C)C(=O)C(O)C(Cc1ccccc1)NC(=O)c1cc2cc(Cl)ccc2[nH]1` (stereo not given), for which the activation was -1.43%.

On to `CCOC(CN1CCN(CC(C)C(=O)c2ccccc2)CC1)c1ccccc1` (stereo not given), for which the activation was -4.18% and 4.3%.

Take `CC(C)Nc1nc(Nc2ccccc2)nc(-c2ccccc2)n1`: the activation is 2.39%.

Values taken from PubChem BioAssay (NCATS).
